Here are results for 10 molecules from PubChem BioAssay (NCATS).

Each structure is given as a SMILES string. Results filed as inconclusive are left out. The source made the active and inactive calls. Unless noted, calls follow the shape of the dose curve; as a rule, active = well fitted curve in the direction sought with a large enough effect; inconclusive = small, poorly fitted or top-dose-only effect, or another doubt; inactive = no such curve, though single readings can be large; an effect the other way counts as inactive or inconclusive.

Assay [1] concerns the target D(1A) dopamine receptor (Homo sapiens) (UniProt P21728). Put plainly: HTS Assay for Allosteric Agonists of the Human D1 Dopamine Receptor: Primary Screen for Agonists (AID 488981). Also: 0% is about no effect. A digest of the protocol:
(§1)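 Calcium flux in an inducible, force-coupled HEK293 Trex D1 line (overnight at 30 C): agonist mode is the 180 s kinetic read after compound; potentiator mode is the following 180 s read after dopamine at EC20.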

For assay [2] the target is unchanged. Put plainly: HTS Assay for Allosteric Agonists of the Human D1 Dopamine Receptor: Primary Screen for Potentiators (AID 488982). Also: 0% is about no effect. A digest of the protocol:
as §1

The target is the same in assay [3]. Briefly: HTS Assay for Allosteric Agonists of the Human D1 Dopamine Receptor: Primary Screen for Antagonists (AID 488983).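 Also: calcium flux response to an EC80 dopamine challenge measured with no-wash dye; % is scaled to controls: 0 for no effect and ±100 for the full control effect; nearly all actives have a fitted effect of over 65% in size.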 A digest of the protocol:
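Tetracycline-induced HEK293 T-REx D1 line, force-coupled to calcium flux, read with no-wash calcium dye. Compound added after 10 s baseline, read 180 s for agonism, then EC80 dopamine added and read a further 180 s.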

A short description of assay [4]: Validation screen for small molecules that induce genotoxicity in human embryonic kidney (HEK293T) cells expressing luciferase-tagged ELG1 (AID 493106). Also: 0% is about no effect. In a few lines: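 HEK293T cells expressing luciferase-tagged ELG1, 2,000 cells/well, exposed to compound 16 hr at 37 °C, 5% CO2. Luciferase read after ONE-Glo, 30 min at room temperature; increased signal indicates genetic stress.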

Assay [5] concerns the target ATPase family AAA domain-containing protein 5 (Homo sapiens) (UniProt Q96QE3). Briefly: Validation screen for small molecules that inhibit ELG1-dependent DNA repair in human embryonic kidney (HEK293T) cells expressing luciferase-tagged ELG1 (AID 493107).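 Also: cells co-treated with the DNA-damaging agent 5-fluorouridine alongside compound; series mostly up to about 46 µM; % is scaled to controls: 0 for no effect and ±100 for the full control effect; inhibitors lower the ELG1-luciferase luminescence signal; nearly all actives have a fitted effect of over 70% in size.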 In a few lines: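 HEK293T cells expressing luciferase-tagged ELG1, 2,000 per well, treated with 5-fluorouridine plus compound for 16 h at 37 C. ONE-Glo luminescence after 30 min at room temperature reports ELG1 reporter level.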

The nature of assay [6]: Nrf2 qHTS screen for inhibitors: Validation (AID 493153; active = well fitted inhibition curve with a large enough effect in the main read-out, with a control signal flat, not every such curve was filed as active). Particulars: viability change: measured here: cytotoxicity max response. An excerpt: NIH Molecular Libraries Probe Production Network [MLPCN] NIH Chemical Genomics Center [NCGC] MLPCN Grant: R03-MH092170-01 Assay Provider: Shyam Biswal, Johns Hopkins University Assay Overview: Nrf2 is a transcription factor that maintains cellular redox homoestasis and protects cells from xenobiotics. Nrf2 binds to the antioxidant response element (ARE) to induce gene expression of a broad spectrum of genes that encode for antioxidants. […] Finding a small molecule that act as an inhibitor of Nrf2 function would represent a novel therapeutic target that could lead to improvement in survival of patients undergoing chemo- and/or radio- therapy. 1. Shibata, T., et al., Genetic Alteration of Keap1 Confers Constitutive Nrf2 Activation and Resistance to Chemotherapy in Gallbladder Cancer. Gastroenterology, 2008. 2. Sjoblom, T., et al., The consensus coding sequences of human breast and colorectal cancers. Science, 2006. 314(5797): p. 268-74.
Assay Protocol Summary: A concentration-response assay was performed with A549 ARE_Fluc cells which are suspended in 5% FBS OPTI-MEM. Five uL were dispensed into 1536-well white TC-treated plate using the Kalypsys dispenser to achieve a density of 5000 cells/well in all columns except column 1. The plate is incubated at 37deg C at 5% CO2 for 2 hours before 23 nL of compounds are added with the Kalypsys pin tool equipped with a 1,536-pin array containing 10-nL slotted pins (FP1S10, 0.457-mm diameter, 50.8 mm long; V&P Scientific). The control compounds Budesonide and Staurosporine are both added at a concentration of 2mM and Budesonide is also added as a 1:10 titration, starting at 200uM, to achieve dose-response. After an 18-24 hour incubation at 37deg C at 5% CO2, 5ul of medium is added to column 1. Afterwards 1ul of 5x of CellTiter-Fluor (Promega) is added to every well. The plate is then incubated at 37deg C at 5% CO2 for 30 minutes before they are read on the ViewLux (Perkin Elmer) for a fluorescent read Ex=405(10)/Em=525(10) for a 3 second exposure, 2x binning, and high gain. Then 3 uL of 3x BugLite is dispensed into all wells and the plate is incubated at ambient room temperature for 15 minutes. Afterwards another ViewLux read is performed using the clear filter to get a luminescent read with the settings of 40 second exposure, 2x binning, and high gain. Cytotoxicity is assessed through the first fluorescent read and then biochemical activity against Nrf2 is measured in the luminescent read.
(In general: In qHTS, concentration-response curves come from the screen itself.)

Assay [7] is described as follows: qHTS for Inhibitors of Cell Surface uPA Generation: Validation Assay (AID 493164). Also: 0% is about no effect. In a few lines:
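RAW 264.7 cells (4000/well) were plated overnight, then exposed for 18 h at 37 C, 5% CO2 to compounds in a 7-point 1:5 titration (2.45 nM–38.3 uM final). Intracellular ATP was read by ATP-Lite luminescence.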

Assay [8] concerns the target ATP-dependent 6-phosphofructokinase (Trypanosoma brucei brucei) (UniProt O15648). Briefly: qHTS Assay to Find Inhibitors of T. brucei phosphofructokinase: hit validation (AID 492961).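 Also: luminescence reports ADP formed as PFK phosphorylates fructose-6-phosphate with ATP; series mostly up to about 51 µM; % is scaled to controls: 0 for no effect and ±100 for the full control effect.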 An excerpt:
NIH Molecular Libraries Probe Production Network [MLPCN] NIH Chemical Genomics Center [NCGC] Grant: 1 R03 MH092153-01 PI Name: Malcolm Walkinshaw, University of Edinburgh NCGC Assay Overview: Various species of the protozoan family Trypanosomatidae are responsible for a range of serious human diseases in tropical and subtropical areas of the world. […] Many of the disorders caused by trypanosomatids are fatal if left untreated, but most currently used drugs are inefficient and toxic. […] Oxidative metabolism involving the mitochondrial tricarboxylic acid cycle and oxidative phosphorylation are repressed in these parasites, and recent RNA interference (RNAi) experiments have shown that even partial depletion of certain individual glycolytic enzymes can lead to the death of cultured parasites. One such glycolytic enzyme, phosphofructokinase (PFK), catalyzes the formation of fructose-1,6-bisphosphate (F1,6BP) and ADP from fructose-6-phosphate (F6P) and ATP, and in many metabolic circumstances makes an important contribution to the control of flux through the glycolytic pathway. As a specific glycolytic target, PFK is particularly attractive as it catalyzes the first irreversible step in glycolysis, and structural and kinetic studies have shown very substantial and essential differences from corresponding host enzymes, allowing for the discovery of parasite-selective inhibitors. The goal of this screen is to find small-molecule inhibitors of T. brucei PFK using a biochemical assay that measures PFK activity as a function of ADP production. A luminescence-based assay for T. brucei PFK activity has been developed which uses luciferase to detect production of ADP. Traditional luciferase-based nucleotide detection reagents rely on ATP production as a direct substrate for the luciferase reaction; however, PFK catalyzes the transfer of a phosphate from ATP to F6P, resulting in the net depletion of ATP. To directly measure the ADP product of the PFK reaction, we used the ADP-Glo detection kit (Promega), which utilizes two separate reactions to 1) deplete all remaining uncatalyzed ATP and 2) convert all remaining ADP to ATP, which is then detected through a traditional luciferase-coupled reaction. Compounds were screened as a concentration-titration series that ranged from 57 uM to 0.7 nM.
NCGC Assay Protocol Summary: Substrate buffer was dispensed into white, solid 1536-well plates at 3uL/well in 0.1M triethanolamine (TEA) buffer, pH 8.0, containing final concentrations of 5 mM MgCl2, 0.01% Tween20, 0.5 mM fructose-6-phosphate (F6P) and 0.1mM ATP. Then, 23 nL of compounds or DMSO were delivered to each well using a pin tool. One uL T. brucei PFK (0.1M TEA, 0.01% Tween20, 0.1% bovine serum albumin (BSA) and 1.25nM PFK, final concentrations) was then dispensed, and plates were incubated at room temperature for 45 min. The luminescent detection reagent, ADP-Glo (Promega), was then added in two steps: the first reagent, ADP-Glo (which converts remaining uncatalyzed ATP), was added at 2.5uL/well and incubated for ten minutes at room temperature, and the second component, Kinase Detection reagent (which converts ADP to ATP as a substrate for luciferase-based luminescence), was added immediately after at 5uL/well, followed by one final ten minute room temperature incubation. The plates were measured on a ViewLux plate reader for luminescent signal using a clear filter with a one second exposure. The %Activity was determined from the corrected luminescence values. As no specific T. brucei PFK inhibitors have been identified in the literature, 1x (1.25nM) and 0x PFK enzyme controls (untreated) were included to normalize %Activity of identified inhibitors; 0x enzyme values corresponded to 100%Activity (full inhibition), while 1x PFK enzyme values were used to normalize 0%Activity (no inhibition). Concentration-response curves were fitted to the signals arising from the resulting luminescence. […]

Assay [9] has as its target Thyrotropin receptor (Homo sapiens) (UniProt P16473). Briefly: qHTS Assay for Antagonists of the Thyroid Stimulating Hormone Receptor (AID 488980). Also: series mostly up to about 58 µM; 0% is about no effect. In a few lines:
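TSHR-transfected HEK293 cells (2000/well) in HEPES-buffered HBSS with 70 uM RO 20-1724 were stimulated with 4 nM TSH (EC80, final) in the presence of compound. cAMP was measured by HTRF competition after lysis and 30 min at RT.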

For assay [10], the target named is Galactokinase (Homo sapiens) (UniProt P51570). Put plainly: qHTS Validation Assay for Inhibitors of Human Galactokinase (GALK) (AID 493189). Also: 0% is about no effect. A digest of the protocol: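 GALK (5 nM) with 35 uM ATP and 100 uM galactose in HEPES pH 8.0 with MgCl2, NaCl, DTT and BSA. Reaction ran 1 h at room temperature. Residual ATP read by Kinase-Glo Plus luminescence.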
Chain of Galactokinase (Homo sapiens) (P51570 whole entry, looked up): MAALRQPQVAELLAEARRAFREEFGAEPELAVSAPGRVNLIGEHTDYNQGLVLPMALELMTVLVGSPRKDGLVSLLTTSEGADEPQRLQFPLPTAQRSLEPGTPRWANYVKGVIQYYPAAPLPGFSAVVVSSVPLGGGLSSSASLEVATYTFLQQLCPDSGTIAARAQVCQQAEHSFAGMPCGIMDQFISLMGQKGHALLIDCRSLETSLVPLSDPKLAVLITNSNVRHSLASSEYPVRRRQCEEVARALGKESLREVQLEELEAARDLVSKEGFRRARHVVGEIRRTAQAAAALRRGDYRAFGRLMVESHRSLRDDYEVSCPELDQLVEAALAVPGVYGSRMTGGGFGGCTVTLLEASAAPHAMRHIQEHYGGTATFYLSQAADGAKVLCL

Chain of ATPase family AAA domain-containing protein 5 (Homo sapiens) (Q96QE3 whole entry, looked up, the tested form may be a part): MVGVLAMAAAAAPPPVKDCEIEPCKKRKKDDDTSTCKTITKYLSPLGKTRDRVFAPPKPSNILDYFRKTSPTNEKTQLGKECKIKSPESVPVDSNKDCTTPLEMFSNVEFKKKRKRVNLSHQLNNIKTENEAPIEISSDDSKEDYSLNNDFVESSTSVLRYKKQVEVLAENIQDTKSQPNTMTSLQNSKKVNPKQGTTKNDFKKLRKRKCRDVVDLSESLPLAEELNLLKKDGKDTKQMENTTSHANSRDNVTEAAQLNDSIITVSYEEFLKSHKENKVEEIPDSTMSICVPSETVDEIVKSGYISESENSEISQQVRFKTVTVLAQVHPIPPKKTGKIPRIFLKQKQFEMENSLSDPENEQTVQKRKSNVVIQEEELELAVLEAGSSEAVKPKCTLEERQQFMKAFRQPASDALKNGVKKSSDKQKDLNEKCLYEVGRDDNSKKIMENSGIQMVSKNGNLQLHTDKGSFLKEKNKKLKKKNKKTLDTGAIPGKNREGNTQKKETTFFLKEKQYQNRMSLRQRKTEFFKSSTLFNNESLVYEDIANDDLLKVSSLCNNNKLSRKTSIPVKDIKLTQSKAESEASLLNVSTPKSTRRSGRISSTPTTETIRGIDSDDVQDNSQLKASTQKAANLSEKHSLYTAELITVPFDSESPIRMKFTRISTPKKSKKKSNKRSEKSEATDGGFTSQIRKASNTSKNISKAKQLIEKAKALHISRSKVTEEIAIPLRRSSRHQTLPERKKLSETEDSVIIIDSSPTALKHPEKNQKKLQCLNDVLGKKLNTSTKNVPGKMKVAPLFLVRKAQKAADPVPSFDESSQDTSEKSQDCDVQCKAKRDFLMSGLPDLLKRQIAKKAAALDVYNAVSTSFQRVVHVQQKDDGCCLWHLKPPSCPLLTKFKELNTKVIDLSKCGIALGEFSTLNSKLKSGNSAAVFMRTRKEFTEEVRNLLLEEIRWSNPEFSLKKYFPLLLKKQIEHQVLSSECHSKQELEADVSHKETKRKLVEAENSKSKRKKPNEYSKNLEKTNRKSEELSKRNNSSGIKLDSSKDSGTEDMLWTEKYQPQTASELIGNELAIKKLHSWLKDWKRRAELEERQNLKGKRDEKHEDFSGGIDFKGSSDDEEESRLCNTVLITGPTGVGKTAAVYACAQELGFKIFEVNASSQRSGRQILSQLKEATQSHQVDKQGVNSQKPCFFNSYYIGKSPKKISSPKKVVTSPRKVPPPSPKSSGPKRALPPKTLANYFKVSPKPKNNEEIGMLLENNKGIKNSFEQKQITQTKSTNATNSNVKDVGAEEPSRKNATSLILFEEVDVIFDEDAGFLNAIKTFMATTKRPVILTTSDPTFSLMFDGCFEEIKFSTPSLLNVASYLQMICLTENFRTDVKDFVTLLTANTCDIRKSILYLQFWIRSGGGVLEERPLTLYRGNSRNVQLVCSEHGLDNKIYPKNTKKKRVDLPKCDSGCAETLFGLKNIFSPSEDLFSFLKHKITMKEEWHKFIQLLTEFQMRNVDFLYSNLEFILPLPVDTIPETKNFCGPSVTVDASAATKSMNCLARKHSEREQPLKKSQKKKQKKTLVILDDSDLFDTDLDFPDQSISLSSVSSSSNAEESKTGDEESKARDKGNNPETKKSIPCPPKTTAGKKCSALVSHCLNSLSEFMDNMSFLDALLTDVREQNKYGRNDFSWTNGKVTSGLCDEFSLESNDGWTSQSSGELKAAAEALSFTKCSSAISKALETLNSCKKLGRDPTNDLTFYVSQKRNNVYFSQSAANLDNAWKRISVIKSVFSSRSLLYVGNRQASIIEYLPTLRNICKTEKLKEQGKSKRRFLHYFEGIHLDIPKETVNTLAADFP
Chain of D(1A) dopamine receptor (Homo sapiens) (P21728 whole entry, looked up): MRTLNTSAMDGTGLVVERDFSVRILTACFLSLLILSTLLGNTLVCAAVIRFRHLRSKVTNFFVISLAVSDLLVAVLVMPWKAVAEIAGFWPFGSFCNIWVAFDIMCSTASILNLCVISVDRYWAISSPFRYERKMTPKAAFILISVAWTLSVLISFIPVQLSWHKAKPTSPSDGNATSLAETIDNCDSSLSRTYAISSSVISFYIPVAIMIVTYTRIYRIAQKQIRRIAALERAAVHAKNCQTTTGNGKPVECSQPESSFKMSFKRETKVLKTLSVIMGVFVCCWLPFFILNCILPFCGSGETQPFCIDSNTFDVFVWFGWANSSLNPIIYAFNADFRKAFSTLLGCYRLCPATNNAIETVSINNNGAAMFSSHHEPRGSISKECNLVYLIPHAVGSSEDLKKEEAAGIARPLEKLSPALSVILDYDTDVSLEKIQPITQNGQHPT
Chain of ATP-dependent 6-phosphofructokinase (Trypanosoma brucei brucei) (O15648 whole entry, looked up): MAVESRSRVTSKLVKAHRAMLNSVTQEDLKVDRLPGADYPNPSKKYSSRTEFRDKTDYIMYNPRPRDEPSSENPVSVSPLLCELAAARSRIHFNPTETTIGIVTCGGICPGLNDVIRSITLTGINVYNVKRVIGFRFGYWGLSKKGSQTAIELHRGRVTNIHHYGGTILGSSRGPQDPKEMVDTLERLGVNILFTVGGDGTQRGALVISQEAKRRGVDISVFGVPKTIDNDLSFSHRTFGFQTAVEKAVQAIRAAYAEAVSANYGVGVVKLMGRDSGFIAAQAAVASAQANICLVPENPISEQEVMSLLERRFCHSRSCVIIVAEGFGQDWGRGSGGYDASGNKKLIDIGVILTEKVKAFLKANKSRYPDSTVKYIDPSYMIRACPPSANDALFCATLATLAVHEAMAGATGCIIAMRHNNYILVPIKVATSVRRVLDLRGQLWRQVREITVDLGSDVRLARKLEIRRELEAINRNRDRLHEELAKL
Chain of Thyrotropin receptor (Homo sapiens) (P16473 whole entry, looked up): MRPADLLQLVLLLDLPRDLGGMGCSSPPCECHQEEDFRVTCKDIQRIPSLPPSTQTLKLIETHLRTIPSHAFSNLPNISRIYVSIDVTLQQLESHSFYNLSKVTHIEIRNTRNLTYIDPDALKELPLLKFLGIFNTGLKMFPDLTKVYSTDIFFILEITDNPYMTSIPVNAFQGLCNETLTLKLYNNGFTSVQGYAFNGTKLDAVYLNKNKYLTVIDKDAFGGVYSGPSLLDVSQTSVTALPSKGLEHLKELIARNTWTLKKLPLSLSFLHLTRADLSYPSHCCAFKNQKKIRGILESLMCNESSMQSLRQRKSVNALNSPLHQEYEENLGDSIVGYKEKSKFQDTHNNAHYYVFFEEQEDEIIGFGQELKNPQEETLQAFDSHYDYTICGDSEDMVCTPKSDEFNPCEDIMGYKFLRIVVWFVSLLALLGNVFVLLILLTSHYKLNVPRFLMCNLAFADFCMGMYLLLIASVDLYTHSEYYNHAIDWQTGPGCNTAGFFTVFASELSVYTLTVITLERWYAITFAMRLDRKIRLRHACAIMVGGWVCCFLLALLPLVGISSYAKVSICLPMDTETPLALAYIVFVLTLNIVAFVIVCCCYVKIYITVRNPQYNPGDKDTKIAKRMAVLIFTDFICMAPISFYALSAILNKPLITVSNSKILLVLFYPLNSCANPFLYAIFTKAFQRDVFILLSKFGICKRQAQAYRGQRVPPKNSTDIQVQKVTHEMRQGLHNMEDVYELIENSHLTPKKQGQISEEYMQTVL

Take `COc1ccc2cc([S+]([O-])Cc3ncc(C)c(OC)c3C)nc2c1`: the outcome in [1], in [2], in assay [3], in [4], in assay [5] and in assay [6] was inactive. Moreover, in assay [7], the outcome was inactive. The viability change in assay [6] is -3.22%.

As to `OCC(O)C(O)C(O)CO` (configuration not stated), the result in [8] was inactive.

In the case of `COc1ccc([C@@H]2CNC(=O)C2)cc1OC1CCCC1`, in [8], the result was inactive.

In the case of `CCCCCCCCCCCC(CC1OC(=O)C1CCCCCC)OC(=O)C(CC(C)C)NC=O` (configuration not stated), the result in assay [8] was inactive.

`COc1ccc2c(c1OC)C(=O)OC2[C@H]1c2c(cc3c(c2OC)OCO3)CCN1C` (some centres not stated): the call in assay [8] was inactive.

`O=c1[nH]c(=O)n([C@H]2C[C@@H](O)[C@@H](CO)O2)cc1C=CBr`: the call in [1], in assay [2], in assay [3], in assay [4], in [5] and in assay [6] was inactive. Besides, in assay [7], the outcome was inactive. The viability change in assay [6] was 1.21%.

In the case of `CCC(C(=O)O)C1CCC(C)C(C(C)C(O)C(C)C(=O)C(CC)C2OC3(C=CC(O)[C@@]4(CC[C@](C)(C5CC[C@@](O)(CC)C(C)O5)O4)O3)C(C)CC2C)O1` (some centres not stated), the call in assay [8] was inactive.

As for `CN[C@H](CC(C)C)C(=O)N[C@H]1C(=O)N[C@@H](CC(N)=O)C(=O)N[C@@H]2C(=O)N[C@H]3C(=O)N[C@H](C(=O)N[C@H](C(=O)O)c4cc(O)cc(O)c4-c4cc3ccc4O)[C@H](O)c3ccc(c(Cl)c3)Oc3cc2cc(c3O[C@@H]2O[C@H](CO)[C@@H](O)[C@H](O)[C@@H]2O[C@H]2C[C@](C)(N)[C@H](O)[C@H](C)O2)Oc2ccc(cc2Cl)[C@H]1O`, the outcome in assay [1], in [2], in [3], in assay [4], in [5] and in assay [6] was inactive. The molecule was classed as inactive in assay [7]. The viability change in [6] was -4.03%.

Turning to `Nc1nc2c(c(=O)[nH]1)N(C=O)[C@H](CNc1ccc(C(=O)N[C@@H](CCC(=O)O)C(=O)O)cc1)CN2`, the molecule was called inactive in assay [8].

Consider `N=c1ccn2c(n1)O[C@H]1[C@@H](O)[C@@H](CO)O[C@H]12`, for which the outcome in assay [9] and in assay [10] was inactive.
